High-throughput results (PubChem BioAssay)
An excerpt weighted towards active compounds, which were near 4.3% of everything screened.
CR mimetic SO: lowers age-related superoxide in aged yeast cells | superoxide response (% of plate mean), % at 10 µM | AID 2690 | 0.18% of 330,000 active | S. cerevisiae aged cells, superoxide DHE fluorescence; stronger effect = lower value;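 active means superoxide response under a set limit, about three screen SD below normal, cut at about 65% in these data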;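 further: yeast aged for seven days with compound at 30 °C before DHE staining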
dFosB act: mouse delta FosB homodimer activation. P13346. purified delta FosB, TAMRA-CDK5 oligo fluorescence polarization; percent of positive-control signal above neutral wells. activation, % at 25 µM. 0.99% of 340,000 active. AID 493131;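 active means mean activation above about 17%, with every replicate also reaching it, limit read from the data, passing the limit was not always enough; inconclusive means only one of the two conditions met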
Target sequence (P13346 whole entry, looked up): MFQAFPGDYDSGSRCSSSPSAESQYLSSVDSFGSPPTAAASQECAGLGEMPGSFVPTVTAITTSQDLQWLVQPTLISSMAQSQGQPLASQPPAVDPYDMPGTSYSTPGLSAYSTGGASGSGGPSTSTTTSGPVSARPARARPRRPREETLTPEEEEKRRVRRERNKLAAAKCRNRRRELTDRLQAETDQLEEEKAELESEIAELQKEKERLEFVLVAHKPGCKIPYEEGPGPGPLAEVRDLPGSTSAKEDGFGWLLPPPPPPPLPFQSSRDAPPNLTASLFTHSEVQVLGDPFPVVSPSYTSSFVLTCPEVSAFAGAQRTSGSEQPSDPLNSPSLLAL
UBC13 inh: blocks human UBC13 polyubiquitin chain formation. TR-FRET. inhibition, % at 20 µM. 0.47% of 330,000 active. AID 485273; in the data active means inhibition above about 45%, passing the limit was not always enough; inconclusive means no clear call, values can overlap the other calls
Target sequence (P61088 whole entry, looked up): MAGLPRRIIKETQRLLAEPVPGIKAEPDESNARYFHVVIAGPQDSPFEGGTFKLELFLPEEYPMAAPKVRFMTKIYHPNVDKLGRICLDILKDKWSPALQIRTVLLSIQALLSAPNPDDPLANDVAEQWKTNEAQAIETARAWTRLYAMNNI
NALP1 inh: blocks the NALP1 inflammasome reconstituted in yeast; inhibition, % at 10 µM; S. cerevisiae NALP1/ASC/caspase-1 growth, X-gal OD620, 72 h; 0.61% of 280,000 active; in the data active means inhibition mostly above about 24%, no sharp cut-off; inactive means mostly below about 32%
NR3A LBD binder: NR3A (human) ligand-binding domain modulation | NR3A LBD differential scanning fluorimetry, Tm shift; 0% = protein alone, 100% = glycine-bound protein | Tm shift relative to glycine control, % at 25 µM | 2.5% of 340,000 active | AID 1259313;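 active means melting temperature shift of at least 10% of the positive control shift, at one fixed dose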
Hits are given with their value; - = inactive; ? = inconclusive; . = not tested or not shown.

SMILES	CR mimetic SO	dFosB act	UBC13 inh	NALP1 inh	NR3A LBD binder
N#C/C(=C\c1ccc[nH]1)C(=O)Nc1ccccc1F	-	-	-	-	-
CC(=O)Oc1ccc(/C=C2/SC(=S)N(Cc3ccccc3)C2=O)cc1	-	-	-	-	-
COC(=O)C(=O)/C=C(\O)c1c(C)cc(C)cc1C	-	-	-	.	-
Cc1nc(C)c(C(=O)N/N=C/c2c[nH]c3ccccc23)s1	-	-	-	-	-
O=C(NC(Cc1ccccc1)C(=O)Oc1ccc2c(C(F)(F)F)cc(=O)oc2c1)OCc1ccccc1 (stereo unspecified)	-	-	.	-	14.0
O=[N+]([O-])c1cccc(-c2cc3ccccc3[nH]2)c1	-	-	-	-	33.6
COc1ccc(Cl)cc1NC(=O)CN(C)C(=O)c1cc2c(s1)CCCC2	.	-	-	.	-
O=C(CCc1nc(-c2ccccc2F)no1)Nc1ccc(Oc2ccccc2)cc1	-	-	-	41	-
N#Cc1nc(-c2ccccc2)oc1NCCCn1ccnc1	-	-	-	-	-
Cc1oc(-c2ccccc2F)nc1CS(=O)(=O)CC(=O)NCCN1CCCC1	-	-	-	29	-
NC(=O)c1c(NC(=O)Cn2nc(C(=O)O)c3ccccc3c2=O)sc2c1CCCC2	-	91	-	-	-
CCOC(=O)c1ccccc1NC(=O)c1cccs1	-	-	-	-	-
Cc1cc(NC(=O)CSc2c(C)[nH]c3ccccc23)no1	-	-	-	.	-
ON=C1c2ccccc2-c2ccc(O)cc21	.	-	.	.	-
Cc1ccc(Cn2c(SCC(=O)Nc3cc(C)on3)nc3ccccc3c2=O)cc1	-	65	-	-	-
Cn1c(=O)c2[nH]c(-c3ccc(S(=O)(=O)O)cc3)nc2n(C)c1=O	-	-	-	.	-
Cc1ccc2nc(-c3ccc(NC(=S)NC(=O)CC(C)C)cc3)sc2c1	-	-	-	-	-
CCN1C(=O)CC2CCCC1C2 (stereo unspecified)	.	-	.	.	11.2
COc1ccc(CNC(=O)CCCn2c(=S)[nH]c3cc4c(cc3c2=O)OCO4)cc1	-	-	-	-	-
N#Cc1ccc(OCC(=O)NNC(=S)NC2CCCCC2)cc1	-	-	-	.	-
CCc1ccc(OCC(=O)NNC(=O)Cc2cccs2)cc1	-	-	-	-	-
Cc1cccc(-n2[nH]c(C)c(C=Nc3ccc4[nH]c(=O)[nH]c4c3)c2=O)c1	-	-	-	-	32
Oc1[nH]c2ccccc2c1N=Nc1nc(Nc2ccccc2)nc(N2CCOCC2)n1	-	47.1	-	.	-
CSc1ccc(NC(=O)Nc2ccccc2C(N)=O)cc1	-	-	-	-	10
CC12CCCc3c(O)cc(=O)n(c31)-c1ccccc12 (stereo unspecified)	-	-	-	-	21.3
SMILES	CR mimetic SO	dFosB act	UBC13 inh	NALP1 inh	NR3A LBD binder
C/C(Cn1nc([N+](=O)[O-])cc1C)=N\NC(=O)COc1ccc(Cl)cc1Cl	55.0	-	-	-	-
COc1ccc(-c2ccoc2)cc1[C@H]1[C@H]2C=CC[C@@H](C)[C@@H]2C(=O)N1Cc1ccccc1	-	-	-	-	14.3
COC(=O)c1ccc(NC(=O)C(=O)N2CCN(C(=S)Nc3ccc(OC)cc3)CC2)cc1	-	-	-	-	-
Cc1cc(NC(=O)CN2C(=O)/C(=C/c3ccccc3F)SC2=S)no1	-	?	-	-	-
CCOc1ccccc1C(=O)N1CCCCC1C (stereo unspecified)	-	-	-	-	-
COc1cc(NC(=O)c2cc(C)on2)cc(C(=O)Nc2cccc(C(F)(F)F)c2)c1	-	-	-	.	-
Cc1ccc(-n2ncc3c2CC(C)(C)CC3NC(=O)CCc2c(C)noc2C)cc1 (stereo unspecified)	-	-	-	-	-
CC1(c2nnc(-c3ccc(F)cc3)o2)CC(c2ccncc2)=NO1 (stereo unspecified)	-	.	-	.	.
Cc1ccc(N(CC(=O)Nc2ccc(-c3nc4ccc(C)cc4s3)cc2)S(C)(=O)=O)cc1	-	-	-	-	-
Cc1nc(NC(=O)c2ccccc2)sc1Cc1ccc2c(c1)OCO2	-	-	-	-	-
Cc1ccc(-c2nc(SCC(=O)Nc3cc(S(=O)(=O)N4CCCCC4)ccc3Cl)n[nH]2)cc1	-	-	-	-	12
COc1ccc(NS(=O)(=O)c2ccc(OCC(=O)N3CCOCC3)cc2)cc1Cl	-	-	-	-	-
COc1ccc(-n2ncc3c(NC(C)C)ncnc32)cc1	-	-	-	-	-
CCc1ccc2oc(=O)cc(CN3CCOCC3)c2c1	-	-	-	-	10
CCOC(=O)Oc1ccc(/C=C2\N=C(C)OC2=O)cc1	-	-	-	-	-
N/C(=N\OC(=O)c1ccc(Br)o1)c1cccnc1	-	-	-	-	-
Cc1ccc(NC(=O)Nc2nnc(Cc3ccc([N+](=O)[O-])cc3)s2)cc1	-	-	-	-	22
COc1ccc(C(=O)Nc2nc3ccccc3s2)cc1	-	-	-	-	26
O=C1NC(=Nc2ccc(O)cc2)S/C1=C/c1ccco1	-	-	-	-	13
COc1ccc(/C(N)=N/OC(=O)c2ccc(Br)o2)cc1	-	-	-	-	13.8
O=C(O)/C(CC(=O)c1ccc(Cl)cc1)=N/Nc1ccc([N+](=O)[O-])cc1[N+](=O)[O-]	-	-	-	-	21
Nc1ccc2c(c1)C/C(=C/c1ccco1)C2=O	-	-	-	49	-
N#Cc1nc(-c2ccc(OCc3ccccc3)cc2)oc1NCc1ccco1	-	-	-	-	-
CC1(c2ccc3c(c2)OCCCO3)NC(=O)N(CC(=O)Nc2cccc(C#N)c2)C1=O (stereo unspecified)	-	-	-	.	-
CCOc1cc2[nH]c(=S)n(CCCC(=O)NCc3ccccn3)c(=O)c2cc1OCC	-	-	-	-	-
SMILES	CR mimetic SO	dFosB act	UBC13 inh	NALP1 inh	NR3A LBD binder
Cc1cccc(N=C2NN=C(c3ccc4c(c3)OCCO4)CS2)c1	-	-	-	-	-
CN1CCC(Oc2ccc(Sc3ccccc3)cc2)CC1	-	-	-	49	-
CC(=O)c1ccc(Nc2cc(C)nc3ccccc23)cc1	-	-	-	-	-
O=C(Nc1cccc(Cl)c1)Nc1ccccc1C(=O)O	-	-	-	-	-
CC1CN(S(=O)(=O)c2csc(C(=O)Nc3ccccc3)c2)CC(C)O1 (stereo unspecified)	-	-	-	-	16
CC(C)(C)[C@@H]1CCC(=O)N(CC[C@H](Sc2ccc(Br)cc2)c2ccccc2)CC1	-	-	-	.	-
Cc1ccc(NC(=S)NCc2ccc3[nH]c4c(c3c2)CCCC4)cc1	-	-	-	-	11
